Source: PubChem BioAssay (EPA / NIEHS)
The source made the active and inactive calls. How the source made its calls: active means hit-call score of the fitted dose curve at least 0.9, where 1 is the maximum; inactive means score below 0.9.

Assays:
[1] = CEETOX_H295R_CORTISOL: CeeTox H295R High-throughput Steroidogenesis Assay for Cortisol (AID 2283438); settings: actives raise or lower the signal;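 further: cortisol secreted into medium quantified by LC-MS/MS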
Procedure, shortened: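 Human adrenocortical H295R cells (passage ≤10) received test chemicals for 48 h after forskolin priming. Secreted cortisol was measured by LC-MS/MS.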

[2] = CEETOX_H295R_DOC: CeeTox H295R High-throughput Steroidogenesis Assay for DOC (AID 2283439); settings: actives raise or lower the signal
Procedure, shortened: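 Secreted DOC was quantified from H295R media by HPLC-MS/MS after 48 h chemical exposure following 48 h forskolin (10 uM) prestimulation. Values were fitted in both directions relative to DMSO, the negative control and baseline.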

[3] = CEETOX_H295R_ESTRADIOL: CeeTox H295R High-throughput Steroidogenesis Assay for Estradiol (AID 2283440); settings: actives raise or lower the signal;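 further: estradiol secreted into medium quantified by LC-MS/MS after dansyl derivatisation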
Procedure, shortened: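 H295R, 48 h forskolin (10 uM) prestim → 48 h compound, 0.1% DMSO final. Estradiol in medium: MTBE extraction, dansyl chloride derivatization, LC-MS/MS. Fit bidirectional vs DMSO baseline; MTT viability in same wells.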

[4] = CEETOX_H295R_ESTRONE: CeeTox H295R High-throughput Steroidogenesis Assay for Estrone (AID 2283441); settings: actives raise or lower the signal;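 further: estrone secreted into medium measured by LC-MS/MS after dansyl derivatization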;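 on AC50: human adrenal H295R cells prestimulated with forskolin for two days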
Procedure, shortened: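 H295R cells; 48 h forskolin (10 uM) prestimulation; 48 h compound exposure, 0.1% DMSO final. Medium estrone: MTBE extraction, dansyl derivatization, HPLC-MS/MS. Bidirectional fit vs DMSO.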

[5] = CEETOX_H295R_PROG: CeeTox H295R High-throughput Steroidogenesis Assay for Progesterone (PROG) (AID 2283442); settings: actives raise or lower the signal;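 on AC50: human H295R adrenal cells primed with 10 µM forskolin before dosing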
Procedure, shortened: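 Progesterone read-out: HPLC-MS/MS on MTBE extracts of conditioned medium after 48 h chemical exposure of forskolin-primed (10 uM, 48 h) H295R cells. Gain or loss of signal was fitted relative to DMSO baseline.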

[6] = read-out: Tumor necrosis factor receptor superfamily member 6 (Homo sapiens) (UniProt P25445); assay: LTEA_HepaRG_FAS: Life Technologies and Expression Analysis (LTEA) Assay for Fas cell surface death receptor (FAS) using HepaRG (AID 2283447); settings: mRNA level, 48 h; actives raise or lower the signal
Procedure, shortened: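 FAS transcript level was measured by TaqMan qRT-PCR against three housekeeping genes after 48 h chemical exposure. Cells were HepaRG, 0.5% DMSO vehicle, with a top concentration of 100 uM and half-log dilutions over eight points, in duplicate.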

[7] = read-out: Fatty acid synthase (Homo sapiens) (UniProt P49327); assay: LTEA_HepaRG_FASN: Life Technologies and Expression Analysis (LTEA) Assay for Fatty Acid Synthase (FASN) using HepaRG (AID 2283448); settings: mRNA level, 48 h; actives raise or lower the signal;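 on AC50: differentiated human HepaRG liver cells in serum-free induction medium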
Procedure, shortened: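 Transcript-level assay: HepaRG liver cells are treated for 48 h across an eight-point range topping at 100 uM, and FASN mRNA, normalized to three housekeeping genes, is compared with DMSO controls in both directions.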

[8] = read-out: Cyclin D2 (CCND2), CCND2 (gene 894); assay: LTEA_HepaRG_CCND2: Life Technologies and Expression Analysis (LTEA) Assay for Cyclin D2 (CCND2) using HepaRG (AID 2283449); settings: mRNA level, 48 h; actives raise or lower the signal
Procedure, shortened: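 Read-out is CCND2 mRNA level measured by qRT-PCR in human HepaRG liver cells and normalised to three housekeeping genes. Chemicals were applied for 48 h at up to 100 uM, with gain or loss fitted relative to 0.5% DMSO.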

[9] = read-out: Cyclin Dependent Kinase Inhibitor 1A (CDKN1A), CDKN1A (gene 1026); assay: LTEA_HepaRG_CDKN1A: Life Technologies and Expression Analysis (LTEA) Assay for Cyclin Dependent Kinase Inhibitor 1A (CDKN1A) using HepaRG (AID 2283450); settings: mRNA level, 48 h; actives raise or lower the signal
Procedure, shortened: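 HepaRG, 48 h dosing, 8-pt half-log series from 100 uM top, 0.5% DMSO vehicle, duplicates. Readout: TaqMan qRT-PCR of CDKN1A transcript, housekeeping-normalized (ACTB, GAPDH, POLR2A). Up/down curve fit relative to DMSO.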

[10] = CEETOX_H295R_ANDR: CeeTox H295R High-throughput Steroidogenesis Assay for Androstenedione (ANDR) (AID 2283436); settings: actives raise or lower the signal;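 further: human H295R adrenal cells exposed for 48 h with androstenedione measured in medium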
Procedure, shortened: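 Read-out is androstenedione secreted into medium, measured by tandem mass spectrometry after liquid-liquid extraction. Cells were H295R, dosed for 48 h per modified OECD 456; activity fitted in both directions relative to DMSO.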

Sequence of Fatty acid synthase (Homo sapiens) (P49327 whole entry, looked up): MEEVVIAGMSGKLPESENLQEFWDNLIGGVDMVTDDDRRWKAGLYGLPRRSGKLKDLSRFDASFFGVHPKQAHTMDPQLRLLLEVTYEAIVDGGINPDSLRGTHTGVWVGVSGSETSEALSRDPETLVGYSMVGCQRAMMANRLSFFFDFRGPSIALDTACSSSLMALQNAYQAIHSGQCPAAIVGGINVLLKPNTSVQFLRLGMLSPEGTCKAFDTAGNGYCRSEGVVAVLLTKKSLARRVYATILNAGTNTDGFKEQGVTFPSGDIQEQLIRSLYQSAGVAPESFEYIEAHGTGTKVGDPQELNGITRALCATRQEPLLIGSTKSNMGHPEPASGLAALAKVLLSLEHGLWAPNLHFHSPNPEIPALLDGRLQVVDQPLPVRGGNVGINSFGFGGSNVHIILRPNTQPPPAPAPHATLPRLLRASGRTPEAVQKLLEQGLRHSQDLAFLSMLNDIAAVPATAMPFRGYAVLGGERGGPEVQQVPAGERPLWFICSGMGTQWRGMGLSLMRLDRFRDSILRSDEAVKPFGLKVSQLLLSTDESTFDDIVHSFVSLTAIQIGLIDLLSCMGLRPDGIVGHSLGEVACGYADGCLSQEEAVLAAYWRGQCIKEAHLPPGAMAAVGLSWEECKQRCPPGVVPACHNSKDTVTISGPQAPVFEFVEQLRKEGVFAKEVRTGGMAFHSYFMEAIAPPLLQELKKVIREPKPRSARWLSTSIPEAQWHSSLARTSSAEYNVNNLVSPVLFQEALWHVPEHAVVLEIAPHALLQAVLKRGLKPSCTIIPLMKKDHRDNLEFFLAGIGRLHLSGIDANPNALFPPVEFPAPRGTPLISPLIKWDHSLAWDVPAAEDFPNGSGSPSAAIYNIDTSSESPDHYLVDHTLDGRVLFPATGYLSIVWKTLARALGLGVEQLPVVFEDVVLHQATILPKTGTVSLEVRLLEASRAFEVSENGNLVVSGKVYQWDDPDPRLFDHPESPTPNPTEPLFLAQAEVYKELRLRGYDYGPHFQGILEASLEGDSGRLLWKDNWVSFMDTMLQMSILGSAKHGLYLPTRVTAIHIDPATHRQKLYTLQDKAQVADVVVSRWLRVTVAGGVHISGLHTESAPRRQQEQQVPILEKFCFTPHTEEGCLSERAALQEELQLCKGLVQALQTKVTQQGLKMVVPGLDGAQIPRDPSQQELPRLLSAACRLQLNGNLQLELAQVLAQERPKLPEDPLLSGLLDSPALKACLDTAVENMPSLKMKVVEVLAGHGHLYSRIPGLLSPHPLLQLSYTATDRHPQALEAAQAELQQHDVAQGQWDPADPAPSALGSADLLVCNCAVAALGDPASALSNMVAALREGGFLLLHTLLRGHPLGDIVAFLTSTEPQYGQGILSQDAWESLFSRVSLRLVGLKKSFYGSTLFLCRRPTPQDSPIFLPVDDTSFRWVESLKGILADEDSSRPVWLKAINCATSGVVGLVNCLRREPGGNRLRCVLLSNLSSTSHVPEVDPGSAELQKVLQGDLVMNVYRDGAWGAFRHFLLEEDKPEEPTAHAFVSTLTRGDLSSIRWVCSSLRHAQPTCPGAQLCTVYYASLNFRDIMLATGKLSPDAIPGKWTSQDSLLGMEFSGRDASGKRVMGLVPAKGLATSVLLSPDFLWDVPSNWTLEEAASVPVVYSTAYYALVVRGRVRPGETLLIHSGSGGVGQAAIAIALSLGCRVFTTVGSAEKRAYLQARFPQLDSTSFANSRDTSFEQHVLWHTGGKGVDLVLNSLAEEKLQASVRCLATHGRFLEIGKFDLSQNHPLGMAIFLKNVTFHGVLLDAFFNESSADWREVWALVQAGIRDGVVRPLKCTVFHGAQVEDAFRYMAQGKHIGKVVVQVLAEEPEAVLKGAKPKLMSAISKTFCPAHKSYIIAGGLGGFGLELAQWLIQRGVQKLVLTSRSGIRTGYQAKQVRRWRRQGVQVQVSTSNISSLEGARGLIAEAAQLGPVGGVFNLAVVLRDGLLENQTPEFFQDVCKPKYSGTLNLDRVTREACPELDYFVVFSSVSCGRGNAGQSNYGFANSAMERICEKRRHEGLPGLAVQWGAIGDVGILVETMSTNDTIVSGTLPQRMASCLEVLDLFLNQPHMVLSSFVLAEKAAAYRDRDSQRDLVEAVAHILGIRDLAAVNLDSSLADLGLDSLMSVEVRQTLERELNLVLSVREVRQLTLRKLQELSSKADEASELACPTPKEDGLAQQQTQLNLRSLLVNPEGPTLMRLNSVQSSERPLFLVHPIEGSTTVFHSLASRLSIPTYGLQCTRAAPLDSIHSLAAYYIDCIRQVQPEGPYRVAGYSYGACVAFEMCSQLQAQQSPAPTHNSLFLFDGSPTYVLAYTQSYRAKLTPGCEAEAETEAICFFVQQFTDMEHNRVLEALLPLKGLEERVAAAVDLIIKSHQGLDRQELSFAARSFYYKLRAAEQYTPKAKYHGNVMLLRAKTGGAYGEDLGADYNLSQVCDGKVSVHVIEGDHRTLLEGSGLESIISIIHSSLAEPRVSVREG

## Cc1ccc2oc(CN(Cc3ccccc3)C(=O)Nc3c(F)cc(F)cc3F)c(-c3ccc(Cl)cc3)c2c1
[1]
  outcome: inactive
[2]
  AC50: 1.36 µM (active)
[3]
  outcome: inactive
[4]
  outcome: inactive
[5]
  AC50: 0.505 µM (active)
[6]
  outcome: inactive
[7]
  outcome: inactive
[8]
  outcome: inactive
[9]
  outcome: inactive

## O=C(O)c1ccccc1C(=O)OCc1ccccc1
[6]
  outcome: inactive
[7]
  outcome: inactive
[8]
  outcome: inactive
[9]
  outcome: inactive

## Cc1cc(F)ccc1-c1cc(N2CC[C@@H](O)[C@H]2CO)ncc1N(C)C(=O)C(C)(C)c1cc(C(F)(F)F)cc(C(F)(F)F)c1
[6]
  AC50: 71.7 µM (active)
[7]
  outcome: inactive
[8]
  outcome: inactive
[9]
  AC50: 12.3 µM (active)

## COc1cccc([C@H](O)C2CCN(CCc3ccc(F)cc3)CC2)c1OC
[1]
  outcome: inactive
[2]
  AC50: 9.1 µM (active)
[3]
  outcome: inactive
[4]
  outcome: inactive
[5]
  AC50: 0.405 µM (active)
[6]
  outcome: inactive
[7]
  outcome: inactive
[8]
  outcome: inactive
[9]
  outcome: inactive

## O=C1CCC(C2CCCCC2)CC1
[1]
  outcome: inactive
[2]
  outcome: inactive
[5]
  outcome: inactive
[6]
  outcome: inactive
[7]
  outcome: inactive
[8]
  outcome: inactive
[9]
  outcome: inactive

## CCCCOC(=O)c1ccc(O)cc1
[10]
  outcome: inactive
[1]
  outcome: inactive
[2]
  outcome: inactive
[5]
  AC50: 3.6 µM (active)
[6]
  outcome: inactive
[7]
  outcome: inactive
[9]
  outcome: inactive

## O=c1c(-c2ccc(O)cc2)coc2cc(O)cc(O)c12
[10]
  AC50: 14.1 µM (active)
[1]
  AC50: 12.4 µM (active)
[2]
  AC50: 4.44 µM (active)
[5]
  AC50: 12.4 µM (active)
[6]
  outcome: inactive
[7]
  outcome: inactive
[8]
  outcome: inactive
[9]
  outcome: inactive

## Cc1cc2c(cc1C(F)(F)F)N(C(=O)Nc1ccc(Oc3cccnc3C)nc1)CC2
[1]
  AC50: 0.588 µM (active)
[2]
  AC50: 0.227 µM (active)
[3]
  outcome: inactive
[4]
  outcome: inactive
[5]
  AC50: 0.257 µM (active)
[6]
  AC50: 78.5 µM (active)
[7]
  outcome: inactive
[8]
  outcome: inactive
[9]
  outcome: inactive

## C[C@]12CC[C@@H]3c4ccc(O)cc4CC[C@H]3[C@@H]1CC[C@H]2O
[1]
  AC50: 2.17 µM (active)
[2]
  AC50: 3.31 µM (active)
[5]
  AC50: 2 µM (active)
[6]
  outcome: inactive
[7]
  outcome: inactive
[8]
  outcome: inactive
[9]
  AC50: 50 µM (active)

## Cc1ncc(CO)c(CO)c1O
[6]
  outcome: inactive
[7]
  outcome: inactive
[8]
  outcome: inactive
[9]
  outcome: inactive

## CCCCCCCCN(C)CCCCCCCC
[10]
  outcome: inactive
[1]
  outcome: inactive
[2]
  outcome: inactive
[5]
  outcome: inactive
[6]
  outcome: inactive
[7]
  outcome: inactive
[8]
  outcome: inactive
[9]
  outcome: inactive

## OC12N=C(c3ccccc3)SC1Cc1cc(Cl)ccc12 (stereo not drawn)
[1]
  AC50: 28.5 µM (active)
[2]
  AC50: 17.6 µM (active)
[3]
  outcome: inactive
[4]
  outcome: inactive
[5]
  outcome: inactive
[6]
  outcome: inactive
[7]
  AC50: 2.18 µM (active)
[8]
  outcome: inactive
[9]
  outcome: inactive

## CCCOC(=O)c1cc(O)c(O)c(O)c1
[6]
  outcome: inactive
[7]
  outcome: inactive
[8]
  outcome: inactive
[9]
  outcome: inactive

## CCN(Cc1cccc(S(=O)(=O)O)c1)c1ccc(C(=C2C=CC(=[N+](CC)Cc3cccc(S(=O)(=O)O)c3)C=C2)c2ccccc2S(=O)(=O)[O-])cc1
[6]
  outcome: inactive
[7]
  outcome: inactive
[8]
  outcome: inactive
[9]
  outcome: inactive

## Clc1cc(Cl)c2c(c1)N=C1CCCCCN1C2
[1]
  outcome: inactive
[2]
  outcome: inactive
[5]
  outcome: inactive
[6]
  outcome: inactive
[7]
  outcome: inactive
[8]
  outcome: inactive
[9]
  outcome: inactive

## CCCCCCCCCC(=O)O
[6]
  outcome: inactive
[7]
  outcome: inactive
[8]
  outcome: inactive
[9]
  outcome: inactive

## CO[C@H]1/C=C/O[C@@]2(C)Oc3c(C)c(O)c4c(O)c(c(/C=N/N5CCN(C)CC5)c(O)c4c3C2=O)NC(=O)/C(C)=C\C=C\[C@H](C)[C@H](O)[C@@H](C)[C@@H](O)[C@@H](C)[C@H](OC(C)=O)[C@@H]1C
[5]
  outcome: inactive
[6]
  outcome: inactive
[7]
  outcome: inactive
[9]
  outcome: inactive

## CC(C)(c1cc(Br)c(O)c(Br)c1)c1cc(Br)c(O)c(Br)c1
[1]
  outcome: inactive
[2]
  outcome: inactive
[5]
  AC50: 4.87 µM (active)
[6]
  AC50: 92.5 µM (active)
[7]
  outcome: inactive
[8]
  outcome: inactive
[9]
  AC50: 92.3 µM (active)

## CN(C[C@@H](CC[N+]12CCC(C3CCCCC3)(CC1)CC2)c1ccc(Cl)c(Cl)c1)C(=O)c1cc(C(F)(F)F)cc(C(F)(F)F)c1
[6]
  AC50: 93.8 µM (active)
[7]
  AC50: 13 µM (active)
[8]
  outcome: inactive
[9]
  outcome: inactive

## CC(=O)N1CCN(c2ccc(OC[C@H]3CO[C@](Cn4ccnc4)(c4ccc(Cl)cc4Cl)O3)cc2)CC1
[1]
  AC50: 0.895 µM (active)
[2]
  AC50: 1 µM (active)
[3]
  outcome: inactive
[4]
  AC50: 1.47 µM (active)
[5]
  outcome: inactive
[6]
  AC50: 89.3 µM (active)
[7]
  AC50: 26.1 µM (active)
[8]
  outcome: inactive
[9]
  AC50: 12.3 µM (active)
